Measured values from PubChem BioAssay (NCI).
About 79,000 compounds went through this panel and 15% of them were active in at least one assay; those are over-represented in the sample as a whole. Activity calls are given as the source filed them. Cut-off read from the data, not from the text of the source: active = growth inhibition above about 70%; inactive = the rest.

Assays:
[1] = NCI Yeast Anticancer Drug Screen. Data for the wt1 strain (AID 149);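 note: 0% = growth of vehicle-treated wt1 cultures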; conditions: S. cerevisiae wt1 strain (SPY 50644) growth inhibition, hits give high values
Outline: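 wt1 yeast, compound-treated; % growth inhibition vs vehicle control.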

[2] = NCI Yeast Anticancer Drug Screen. Data for the mgt1 strain (AID 153); conditions: S. cerevisiae mgt1 mutant growth inhibition, hits give high values
Outline: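 Compounds were applied to mgt1 mutant yeast, and growth was then compared against vehicle-treated control cultures to give percent inhibition.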

[3] = NCI Yeast Anticancer Drug Screen. Data for the rad50 strain (AID 155);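 note: 0% = growth of vehicle-only cultures of the same strain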; conditions: S. cerevisiae rad50 strain growth inhibition, hits give high values
Outline: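 Genetically altered yeast (DNA repair pathway); compound treatment; growth inhibition vs vehicle ctrl.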

[4] = NCI Yeast Anticancer Drug Screen. Data for the mec2-1 strain (AID 157); conditions: S. cerevisiae mec2-1 strain, hits give high values
Outline: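 Compounds were applied to mec2-1 yeast cells. Their growth was then compared with that of vehicle-treated cultures to give growth inhibition.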

[5] = NCI Yeast Anticancer Drug Screen. Data for the sgs1 mgt1 strain (AID 161);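 note: 0% = growth of cultures given vehicle only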; conditions: S. cerevisiae sgs1 mgt1 strain, hits give high values
Outline: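 This yeast growth screen uses a strain with defined DNA-repair lesions; compound-treated growth is compared with vehicle-treated growth.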

[6] = NCI Yeast Anticancer Drug Screen. Data for the CLN2oe strain (AID 163);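 note: 0% = growth of vehicle-only control cultures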; conditions: S. cerevisiae CLN2oe strain, hits give high values
Outline: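 Cells of an engineered yeast line with disturbed cell-cycle regulation are treated with compound. Inhibition of growth is then calculated relative to the vehicle-treated reference.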

[7] = NCI Yeast Anticancer Drug Screen. Data for the cln2 rad14 strain (AID 165);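 note: 0% = growth equal to vehicle treated cultures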; conditions: S. cerevisiae cln2 rad14 strain, hits give high values
Outline: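 Strain: cln2 rad14 yeast, altered in cell cycle control and DNA damage repair. Read-out: growth inhibition vs vehicle.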

[8] = NCI Yeast Anticancer Drug Screen. Data for the bub3 strain (AID 167); conditions: S. cerevisiae bub3 mutant strain, hits give high values
Outline: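 Yeast carrying a defined mutation is treated with each compound, and growth is compared with that of vehicle-exposed cells to give inhibition.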

[9] = NCI Yeast Anticancer Drug Screen. Data for the wt2 strain (AID 169);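 note: 0% = growth of vehicle-treated yeast cultures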; conditions: S. cerevisiae wt2 strain growth inhibition, hits give high values
Outline: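 Growth of compound-treated yeast is measured and expressed as inhibition relative to vehicle-only controls.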

[10] = NCI Yeast Anticancer Drug Screen. Data for the mlh1 strain (AID 171);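 note: 0% = growth of vehicle-treated control cultures of the same strain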; conditions: S. cerevisiae mlh1 strain growth inhibition, hits give high values
Outline: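 Test agents were incubated with yeast bearing a defined DNA damage repair or cell cycle control alteration; values are growth inhibition normalised to vehicle-treated cultures.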

[11] = NCI Yeast Anticancer Drug Screen. Data for the sgs1 strain (AID 173);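 note: 0% = growth of vehicle-only control cultures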; conditions: S. cerevisiae sgs1 mutant, hits give high values
Outline: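 Strain with an altered DNA repair or cell cycle pathway exposed to compound. Growth then measured. Value = inhibition versus vehicle control.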

[12] = NCI Yeast Anticancer Drug Screen. Data for the mlh1 rad18 strain (AID 175); conditions: S. cerevisiae mlh1 rad18 strain growth inhibition, hits give high values
Outline: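 A repair-deficient yeast strain is exposed to test compound, and growth is scored relative to vehicle-treated controls.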

[13] = NCI Yeast Anticancer Drug Screen. Data for the rad50EPP+ strain (AID 151);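 note: 0% = growth of vehicle-treated control cultures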; conditions: S. cerevisiae rad50 mutant strain, hits give high values
Outline: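 Measured: growth inhibition of rad50EPP+ yeast. Reference: vehicle-treated controls. Screen uses strains with defined genetic alterations in DNA damage repair or cell cycle control.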

[14] = NCI Yeast Anticancer Drug Screen. Data for the rad14 strain (AID 159);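 note: 0% = growth of vehicle-treated control cultures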; conditions: S. cerevisiae rad14 strain growth inhibition, hits give high values
Outline: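 Test compounds were applied to a repair-deficient yeast strain. Its growth was then compared with that of cultures given vehicle alone, and inhibition was expressed relative to those controls.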

[15] = NCI Yeast Anticancer Drug Screen. Data for the rad18 strain (AID 177); conditions: S. cerevisiae rad18 mutant growth inhibition, hits give high values
Outline: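 DNA-repair-defective yeast; compound treatment; growth inhibition scored against vehicle.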

[16] = at 5.0 µM (retest, dose inferred, filed as 0.5)
[17] = at 50.0 µM (retest, dose inferred, filed as 5.0)

Measured: growth inhibition

Cc1cnccc1N=Nc1ccc(N(C)C)cc1
active: [3]; at 50.0 µM 81.8% | [8]; at 50.0 µM 89% | [8]; at 100.0 µM 79%
inactive: [1]; at 1.2 µM -5% | [1]; at 3.7 µM -6% | [1]; at 11.0 µM -8% | [1]; at 33.0 µM 1% | [1]; at 100.0 µM 1% | [2]; at 1.2 µM 2% | [2]; at 3.7 µM -2% | [2]; at 11.0 µM 2% | [2]; at 33.0 µM 31% | [2]; at 100.0 µM 41% | [3]; at 1.2 µM -4% | [3]; at 3.7 µM -4% | [3]; [16] -109% | [3]; at 11.0 µM 13% | [3]; at 33.0 µM 27% | [3]; [17] -2% | [3]; at 100.0 µM 37% | [4]; at 1.2 µM -3% | [4]; at 3.7 µM 1% | [4]; [16] -42% | [4]; at 11.0 µM -21% | [4]; at 33.0 µM -4% | [4]; [17] -34% | [4]; at 50.0 µM 30.9% | [4]; at 100.0 µM 3% | [5]; [16] -23% | [5]; [17] 46% | [5]; at 50.0 µM 65.8% | [6]; at 1.2 µM 3% | [6]; at 3.7 µM 8% | [6]; at 11.0 µM 15% | [6]; at 33.0 µM 30% | [6]; at 100.0 µM 30% | [7]; [16] -43% | [7]; [17] -19% | [7]; at 50.0 µM 34% | [8]; at 1.2 µM 8% | [8]; at 3.7 µM 10% | [8]; [16] -33% | [8]; at 11.0 µM 14% | [8]; at 33.0 µM 32% | [8]; [17] 69% | [9]; at 1.2 µM 0% | [9]; at 3.7 µM -1% | [9]; at 11.0 µM 2% | [9]; at 33.0 µM 13% | [9]; at 100.0 µM 4% | [10]; at 1.2 µM -1% | [10]; at 3.7 µM 1% | [10]; at 11.0 µM 0% | [10]; at 33.0 µM 24% | [10]; at 100.0 µM 31% | [11]; at 1.2 µM 2% | [11]; at 3.7 µM 3% | [11]; at 11.0 µM 32% | [11]; at 33.0 µM 52% | [11]; at 100.0 µM 49% | [12]; [16] -95% | [12]; [17] -7% | [12]; at 50.0 µM 36.1%

CN(C)N1C(=O)SCC(c2ccccc2)(c2ccccc2)C1=O
inactive: [1]; at 1.2 µM -4% | [1]; at 3.7 µM -4% | [1]; at 11.0 µM -3% | [1]; at 33.0 µM 6% | [1]; at 100.0 µM 16% | [13]; at 1.2 µM -2% | [13]; at 3.7 µM 2% | [13]; at 11.0 µM -32% | [13]; at 33.0 µM 4% | [13]; at 100.0 µM 7% | [4]; at 1.2 µM 1% | [4]; at 3.7 µM 1% | [4]; [16] 9% | [4]; at 11.0 µM 2% | [4]; at 33.0 µM 9% | [4]; [17] 43% | [4]; at 50.0 µM 10.2% | [4]; at 100.0 µM 27% | [14]; at 1.2 µM 1% | [14]; at 3.7 µM -3% | [14]; at 11.0 µM -4% | [14]; at 33.0 µM -15% | [14]; at 100.0 µM -19% | [5]; [16] 11% | [5]; [17] 43% | [5]; at 50.0 µM 15.4% | [6]; at 1.2 µM -2% | [6]; at 3.7 µM 7% | [6]; at 11.0 µM 2% | [6]; at 33.0 µM 1% | [6]; at 100.0 µM 2% | [8]; at 1.2 µM -2% | [8]; at 3.7 µM -1% | [8]; [16] 12% | [8]; at 11.0 µM 12% | [8]; at 33.0 µM 17% | [8]; [17] 60% | [8]; at 50.0 µM 21.6% | [8]; at 100.0 µM 23% | [9]; at 1.2 µM -2% | [9]; at 3.7 µM -3% | [9]; at 11.0 µM -1% | [9]; at 33.0 µM 4% | [9]; at 100.0 µM 11% | [10]; at 1.2 µM -1% | [10]; at 3.7 µM 1% | [10]; at 11.0 µM 1% | [10]; at 33.0 µM 12% | [10]; at 100.0 µM -10% | [11]; at 1.2 µM -1% | [11]; at 3.7 µM 1% | [11]; at 11.0 µM 4% | [11]; at 33.0 µM 20% | [11]; at 100.0 µM 34% | [12]; [16] 12% | [12]; [17] 29% | [12]; at 50.0 µM 47% | [15]; at 1.2 µM 6% | [15]; at 3.7 µM 5% | [15]; at 11.0 µM 26% | [15]; at 33.0 µM 59%
active: [15]; at 100.0 µM 75%

COc1ccc(/C(=N/O)c2ccccc2C2=Nc3ccccc3C(NCc3ccccc3)O2)cc1C (stereo not given)
inactive: [1]; at 1.2 µM -1% | [1]; at 3.7 µM -2% | [1]; at 11.0 µM 1% | [1]; at 33.0 µM 17% | [2]; at 1.2 µM -2% | [2]; at 3.7 µM -3% | [2]; at 11.0 µM -1% | [2]; at 33.0 µM 31% | [3]; at 1.2 µM 1% | [3]; at 3.7 µM 3% | [3]; [16] 2% | [3]; at 11.0 µM 11% | [3]; at 33.0 µM 59% | [4]; at 1.2 µM -2% | [4]; at 3.7 µM 0% | [4]; [16] -4% | [4]; at 11.0 µM 1% | [4]; at 33.0 µM 37% | [4]; [17] 62% | [14]; at 1.2 µM 1% | [14]; at 3.7 µM 2% | [14]; at 11.0 µM 7% | [14]; at 33.0 µM 21% | [5]; [16] -3% | [6]; at 1.2 µM -2% | [6]; at 3.7 µM 2% | [6]; at 11.0 µM 1% | [6]; at 33.0 µM 4% | [7]; [16] 31% | [7]; [17] 51% | [8]; at 1.2 µM -1% | [8]; at 3.7 µM 2% | [8]; [16] 15% | [8]; at 11.0 µM 4% | [8]; at 33.0 µM 48% | [9]; at 1.2 µM -1% | [9]; at 3.7 µM -3% | [9]; at 11.0 µM 0% | [9]; at 33.0 µM 14% | [10]; at 1.2 µM -6% | [10]; at 3.7 µM -2% | [10]; at 11.0 µM 0% | [10]; at 33.0 µM 14%
active: [1]; at 100.0 µM 89% | [2]; at 100.0 µM 97% | [3]; [17] 95% | [3]; at 50.0 µM 94.9% | [3]; at 100.0 µM 94% | [4]; at 50.0 µM 92.6% | [4]; at 100.0 µM 96% | [14]; at 100.0 µM 96% | [5]; [17] 85% | [5]; at 50.0 µM 95.8% | [6]; at 100.0 µM 94% | [7]; at 50.0 µM 83% | [8]; [17] 93% | [8]; at 50.0 µM 94.8% | [8]; at 100.0 µM 95% | [9]; at 100.0 µM 96% | [10]; at 100.0 µM 96%
